ChEMBL document CHEMBL3988442, “University of Dundee, Small-Polar-MMV Screening Library” (2021)
Out of some 48,000 compounds screened, about 13,000 (27%) showed an effect of 50% or more. This is one part of the list.

These molecules were tested on Wolbachia pipientis (assay: Anti-Wolbachia Cell-Based Screen). Settings: 5 µM.
Assay type: functional
Design: scale not given: in the data most compounds retested in dose-response had high values

| SMILES | Percent Effect [%] |
| --- | --- |
| COc1ccc(CN2CCOC3(CCCN(C(C)=O)C3)C2)cc1.O=C(O)C(F)(F)F (stereo not given) | -1.413 |
| CC(C)c1nc(C2CCCN(C(=O)CCn3ccnc3)C2)no1 (stereo not given) | -0.5429 |
| CCC[C@@H]1CN(Cc2ccc(C(F)(F)F)nc2)C[C@H]1NS(C)(=O)=O | -0.637 |
| CN1[C@@H](c2ccccc2)[C@@H](C(=O)NCc2ccncc2)C[C@@]1(C)C(=O)O | 1.416 |
| CC(C)S(=O)(=O)NCC1CCCN(C(=O)c2ccc3c(c2)CCC3)C1 (stereo not given) | -10.39 |
| CCc1ccc(CNc2cc(-c3ccoc3C)nn2CCO)o1 | -16.42 |
| CC(SCCC(=O)NC(N)=O)c1ccccc1F (stereo not given) | -10.14 |
| c1cnc(N2CCN(Cn3nccc3-c3cccnc3)CC2)nc1 | 3.122 |
| c1ccc(CN2CCN(c3ccc4nncn4n3)CC2)nc1 | 81.68 |
| Cc1nc(O)c2nnn(C[C@H]3CCCN3C(=O)c3cccc(F)c3)c2n1 | -3.685 |
| Cn1cccc1C(=O)N1CCC(O)(CN2CCc3ccccc3C2)C1 (stereo not given) | 119.3 |
| CCC(C)NC(=O)c1cccc(CNC(=O)CC(F)(F)F)c1 (stereo not given) | 4.521 |
| CCC(C)S(=O)(=O)N1CCc2nc(C3CCNCC3)ncc2C1.Cl (stereo not given) | 105.9 |
| COc1cc(NC2CCCN(c3ncccc3C#N)C2)cc(OC)c1 (stereo not given) | 118.7 |
| CC(C)c1cc(-c2nn3c(C(C)C)nnc3s2)[nH]n1 | -17.87 |
| CC(C)n1ccnc1CN1CCCN(C(=O)c2cccnc2O)CC1 | 3.954 |
| Cc1nnc([C@@]23CCO[C@@H]2CCN(S(C)(=O)=O)C3)o1 | -9.969 |
| Cc1ccc(CN2CCO[C@@H]3C[C@@H](C(=O)NC(C)C)C[C@H]32)o1.O=C(O)C(F)(F)F | -8.614 |
| Cc1ccc(-c2n[nH]cc2CNCC2CCS(=O)(=O)C2)o1 (stereo not given) | -39.75 |
| CCn1cc2c(n1)C(COCC1CC1)CN(C(=O)c1cc(C)on1)C2 (stereo not given) | -20.07 |
| COC(=O)N1CCC2(CC1)N=C(CCC(C)C)NC2=O | -0.8032 |
| O=C(CN1CCCC(CO)C1)NCCOc1cccc(Cl)c1 (stereo not given) | 0.8563 |
| Cc1cnc(C)c(N2CCCC(C/C=C/c3ccccc3)(C(=O)O)C2)n1 (stereo not given) | -10.18 |
| CCn1nc(C)cc1C(=O)NCc1nc(C)no1 | 111.2 |
| CN(Cc1ccc(F)c(F)c1)C(=O)CCc1nc(-c2nnc[nH]2)no1 | -9.092 |

| SMILES | Percent Effect [%] |
| --- | --- |
| FC(F)(F)CCc1ccnc(N2CCN(Cc3ccccn3)CC2)n1 | 5.215 |
| c1ccc(COC[C@@H]2CC[C@H]3[C@H](CCN3c3ncccn3)O2)nc1 | -9.448 |
| CCC(CO)N(Cc1ccc(C(=O)O)cc1)Cc1ccsc1 (stereo not given) | 4.353 |
| CC(C)Oc1ncccc1CNC(=O)c1ccco1 | 7.44 |
| CN(Cc1ccccc1)CC1CC2(CO1)CN(Cc1nccs1)C2 (stereo not given) | 11.68 |
| Cc1ncc(CNC(=O)CCc2ccccc2F)c(C2CCCN2C)n1 (stereo not given) | 94.99 |
| Cc1nc(N2CCOCC2)nc2c1COCC21CCN(CC2CC2)C1.O=C(O)C(F)(F)F (stereo not given) | 1.071 |
| CCC(CN1CCCC1)NC(=O)C1(c2ccc(F)cc2)CC1 (stereo not given) | 125.8 |
| NC(=O)NC1CCN(Cc2ccc3c(c2)CCC3)CC1 | -13.21 |
| NCc1cn(-c2ccccc2C(=O)NCc2ccccc2Cl)cn1 | 137.2 |
| COc1cc(C)nc(N2CCN(C(=O)CCc3cccs3)CC2)n1 | -2.18 |
| CC(=O)N1CCCN(C(=O)NCCOc2ccc3c(c2)OCO3)CC1 | 96.11 |
| CN(C)Cc1nnc(C2CCN(c3ncccc3Cl)CC2)n1C1CC1 | -16.88 |
| CCn1c(C2CCN(C(=O)c3ccc4sc(C)nc4c3)CC2)n[nH]c1=O | -3.012 |
| CCc1c(C)nc(C)nc1N1C[C@@H](CN(CC)CCO)[C@@H](CO)C1 | 6.908 |
| CCN1CC(C(=O)N2CCN(c3nsc4ccccc34)CC2)CCC1=O (stereo not given) | 116.3 |
| CC(C)N(C)S(=O)(=O)c1ccc2c(c1)CCN(C(=O)c1cscn1)C2 | 99.31 |
| CCc1nc(CN2CCCN(C(=O)CC3CCCC3)CC2)cs1 | -10.08 |
| CC(C)[C@H]1CN(C2Cc3ccccc3C2)C[C@@H]1NS(C)(=O)=O | 7.531 |
| CCc1ccc(C(=O)N(CC(F)(F)F)C2CCCOC2)o1 (stereo not given) | 5.996 |
| Cc1cnn(CC2CCCN2C(=O)c2cc3ccccc3[nH]2)c1 (stereo not given) | 2.697 |
| COc1ccccc1CN(C)C(=O)c1cc(CN2CCC(O)CC2)on1 | -15.1 |
| COc1ncc(-c2cc(NCCN(C)C)nc3[nH]ccc23)c(OC)n1 | -3.716 |
| Cc1nn2c(N3CCC(O)C3)cc(-c3ccccc3)nc2c1C (stereo not given) | 3.691 |
| CC1CCN(C(=O)[C@H]2C[C@@H]3CCN(CC4CCOCC4)C[C@H]3O2)CC1.O=C(O)C(F)(F)F | -1.273 |

| SMILES | Percent Effect [%] |
| --- | --- |
| COCCC(=O)N1CCC2(COCc3cnc(-c4cccnc4)nc32)C1 (stereo not given) | 82.83 |
| CN1CCCC1CCn1ccnc1-c1nc2ccccc2[nH]1 (stereo not given) | 1.274 |
| O=C(c1cccnc1-n1cncn1)N1CCN(CC(F)(F)F)CC1 | -6.052 |
| Cc1ncnc(N2CCN(C(=O)C3CC4(CCNCC4)CN3)CC2)c1C (stereo not given) | -0.6445 |
| Cc1nn(C)c(C)c1NC(=O)CNC(c1ccccc1)C1CCC1 (stereo not given) | -2.911 |
| c1ccc(-c2nc(CNC3CCc4ncnn4C3)co2)cc1 (stereo not given) | 3.463 |
| Cl.Cl.O=C(NCc1cncc2c1CCN(Cc1ccccc1)C2)C1CC1 | 12.37 |
| Cc1nn(C)c(C)c1S(=O)(=O)N(C)Cc1nn(C)c(Cl)c1Cl | -26.42 |
| CCCN1CCCn2c(nc(CNC(=O)c3ccsc3)cc2=O)C1.O=C(O)C(F)(F)F | -11.31 |
| CC(C)CCN1CCN(Cc2nc(C3CC3)no2)CC1 | -1.38 |
| CC[C@H]1N(Cc2ccc(OC)cc2)CCC[C@]12CCC(=O)N2C | 102.5 |
| Cc1ccc(CN2Cc3nnn(C)c3C(COCCN(C)C)C2)s1.O=C(O)C(F)(F)F.O=C(O)C(F)(F)F (stereo not given) | 3.026 |
| O=C(CC1CCCO1)NCCc1ccc(Br)cc1F (stereo not given) | 2.724 |
| Cc1ccc(C(=O)N2CCSCC2)cc1NC(C)C | -20.08 |
| CC(=O)c1ccc(S(=O)(=O)N2CCC(c3n[nH]c(C)n3)CC2)cc1 | 9.052 |
| Cc1ccc(C)c(NC(=O)Nc2c[nH]c(=O)[nH]c2=O)c1 | -8.651 |
| Cc1cccc(CN2C[C@H]3C[C@H](C(=O)NCc4cccnc4)[C@@H](C2)O3)c1.O=C(O)C(F)(F)F.O=C(O)C(F)(F)F | -0.193 |
| COCCc1noc(CN2CCCC2Cn2cc(C)cn2)n1 (stereo not given) | 0.3604 |
| COCCC(=O)N1C[C@H]2CC[C@@H]1CN(C1Cc3ccccc3C1)C2 | 12.41 |
| Cc1noc(CCCC(=O)NCC(c2ccco2)N2CCCC2)n1 (stereo not given) | 1.423 |
| CCC(NC(=O)C(C)(C)C)c1ccccc1C (stereo not given) | 109.5 |
| O=C(O)C(F)(F)F.O=C(c1ccc(F)cc1)N1CCC2(CC1)CC(N1CCOCC1)C2 | 98.46 |
| O=C(CC1CCCC1)N1CCN(c2ccc(-n3cncn3)nn2)CC1 | 17.68 |
| CN1CCOC(C(=O)N(C)c2ccc3c(c2)CCO3)C1 (stereo not given) | -1.104 |
| CCC(O)Cn1nc(CCSC)nc1-c1ccc2[nH]ccc2c1 (stereo not given) | 4.032 |

| SMILES | Percent Effect [%] |
| --- | --- |
| CCOCC(O)CN1CCN(C(=O)c2ccc(N(C)C)nc2)CC1 (stereo not given) | -21.06 |
| CC(=O)Nc1nc(SCc2ccc3c(c2)OCO3)ns1 | 70.31 |
| Cc1ccc(CN2CC[C@H]3OCC[C@@]3(C(=O)N3CCCO3)C2)o1.O=C(O)C(F)(F)F | 102.1 |
| O=C(NCCc1c[nH]cn1)c1ccc2c(c1)C(=O)N(C1CC1)C2=O | 25.9 |
| CC(C)Oc1cccc(C(=O)C2CCCN(C(=O)c3cncs3)C2)c1 (stereo not given) | 11.61 |
| Fc1ccc(Cn2ncc3c2CN(c2noc(C4CC4)n2)C3)cc1 | 2.089 |
| COC(=O)C(NC(=O)C1CC1)c1cc(F)ccc1F (stereo not given) | 87.91 |
| COc1cc2nc3n(c(=O)c2cc1OC)CCN(C(=O)C(C)(C)C)CC3 | 130.5 |
| Cn1cnc2c1CCN(Cc1noc(-c3ccccc3)n1)C2 | 2.267 |
| O=C(C1CC1)N1CC2(CCNCC2)c2cc(F)ccc21.O=C(O)C(F)(F)F | -3.609 |
| Cc1ccc(CN(C)C(C(=O)O)c2ccc3c(c2)OCO3)o1 (stereo not given) | 114 |
| COCC(=O)N1CCc2c(CNS(C)(=O)=O)n[nH]c2C1 | 5.679 |
| Cc1cccc(CN2CC[C@@H]3[C@@H](CO[C@H]3CNc3ncccn3)C2)n1.O=C(O)C(F)(F)F.O=C(O)C(F)(F)F.O=C(O)C(F)(F)F | 100.3 |
| FC(F)(F)c1cccc(C2(CNCc3cc[nH]c3)CCOCC2)c1 | 2.692 |
| Cc1nc(O)cc(CN2C[C@H](NC(=O)C3CCCC3)[C@@H](C3CC3)C2)n1 | 0 |
| OCC1CCCCN1CCn1ccnc1-c1nc2ccccc2[nH]1 (stereo not given) | 1.292 |
| CCN(C(=O)CN1CCCC1c1ccc(OC)cc1)c1ccccc1 (stereo not given) | 3.138 |
| Cc1nc2cc(F)ccc2cc1C(=O)N1CCN(CC(C)O)CC1 (stereo not given) | -9.577 |
| N#Cc1ccc(NCc2cccc(COC3CCOCC3)c2)nc1 | -4.004 |
| Cc1ccc(Oc2ncccc2CNC2Cc3ccccc3C2)cn1 | 12.49 |
| O=C(NCC[S+]([O-])Cc1ccccc1)c1ccc2[nH]c(=O)[nH]c2c1 (stereo not given) | 105 |
| O=C1N(CCc2ccccc2)CCCC1(O)CNCc1ccc(F)cc1 (stereo not given) | 10.95 |
| CNc1cccc(C2CCCN(C(=O)c3cncs3)C2)n1 (stereo not given) | 121.7 |
| COc1ccc(F)cc1C[S+]([O-])CC(=O)NCc1ccccc1 (stereo not given) | -20.74 |
| CCOC(=O)C1CC2(CCCCC2)N2CCC(=O)N12 (stereo not given) | 121.9 |
